Results reported in ChEMBL document CHEMBL1857833, “Screening and optimization of specific chemical series against human African Trypanosomiasis (HAT)”.
Values joined by “and” are separate entries in the source; they are usually repeats but may differ in a detail not shown here. Equal entries are not always repeated. Out of some 4,400 compounds screened, about 390 (8.9%) showed an effect of 50% or more. The full list was thinned out, with strong results kept by preference.

tested on: Trypanosoma brucei; assay: DNDI: Inhibition of Human African Trypanosomiasis, SBRI 427, in vitro at 2 ug.mL-1; assay type: functional

| SMILES | % inhibition |
| --- | --- |
| Cc1ccc(-c2nc(CN3CCN(C(=O)C4CCCO4)CC3)co2)cc1 (configuration not stated) | 21% |
| CN(CCc1ccccn1)Cc1coc(-c2ccc(Cl)cc2Cl)n1 | -26% |
| CC(C)(C)COc1ncccc1/C(=N/O)NCc1ccccc1 | 17% |
| N/C(=N\O)c1ccnc(Oc2cc(Cl)ccc2Cl)c1 | 20% |
| CC1CCCN1/C(=N\O)c1ccc(Oc2ccc3oc4ccccc4c3c2)nc1 (configuration not stated) | -6% |
| COCC(C)N/C(=N\O)c1ccc(Oc2ccc3ccccc3c2)nc1 (configuration not stated) | 76% |
| CCc1ccc(Oc2ccc(/C(=N/O)Nc3ccccc3)cn2)cc1 | 17% |
| Cc1ccc(/C(=N/O)NCC2CCCO2)c(Oc2ccc(F)c(F)c2)n1 (configuration not stated) | 8% |
| Cc1ccc(N2CCN(Cc3coc(-c4cccc(F)c4)n3)CC2)cc1C | -4% |
| O/N=C(\NC1CCC1)c1cccnc1Oc1ccccc1OCc1ccccc1 | 97% |
| CCC(CC)N/C(=N\O)c1ccc(C)nc1Oc1ccc(SC)c(C)c1 | 6% |
| CCOc1ccc(-c2nc(CNC3C[C@H]4CC[C@@H]3C4)co2)cc1 (some centres not stated) | 11% |
| CCC(CC)N/C(=N\O)c1ccc(Oc2cc(C)cc(C)c2)nc1 | 94% |
| Cc1ccc(/C(=N/O)NCCN2CCOCC2)c(Oc2ccc3ccccc3c2)n1 | 15% |
| COc1ccc(Oc2ncccc2/C(=N/O)NC(C)C)cc1 | 4% |
| CSc1ccc(Oc2nc(C)ccc2/C(=N/O)NCc2ccco2)cc1 | -3% |
| Cc1ccccc1-c1nc(CNCc2ccccn2)co1 | 15% |
| CC(C)C(C)NCc1coc(-c2cccc(F)c2)n1 (configuration not stated) | 8% and 16% |
| COc1cc(CNCc2coc(-c3ccc(C)cc3)n2)cc(OC)c1OC | 9% |
| CCOc1ccc(-c2nc(CN(CC)C(C)(C)C)co2)cc1 | 6% |
| Clc1ccc(-c2nc(Cn3ccnc3)co2)c(Cl)c1 | 5% |
| Cc1ccc(/C(=N/O)N2CCCc3ccccc32)c(Oc2ccc3ccccc3c2)n1 | 15% |

| SMILES | % inhibition |
| --- | --- |
| COc1cc(C)ccc1Oc1nc(C)ccc1/C(=N/O)NCCSC | -7% |
| O/N=C(/c1ccc(Oc2ccc(Cl)cc2)nc1)N1CCCCCC1 | -7% |
| Cc1cccc(Oc2ccc(/C(=N/O)NCC3CCCCC3)cn2)c1 | 36% |
| CCOc1ccccc1CN/C(=N\O)c1cccnc1Oc1ccc2oc3ccccc3c2c1 | 14% |
| Cc1ccc(/C(=N/O)N(C)c2ccccc2)c(Oc2ccc(Cl)cc2)n1 | 22% |
| CC1CC(N/C(=N\O)c2cccnc2Oc2ccccc2OC(C)C)CC(C)(C)C1 (configuration not stated) | 99% |
| O/N=C(\NCC1CCCCC1)c1ccnc(Oc2ccc(F)c(Cl)c2)c1 | 5% |
| Cc1ccc(Oc2ccc(/C(=N/O)NCc3c(F)cccc3F)cn2)c(C)c1 | 16% |
| Cc1cn(/C(=N\O)c2ccc(Oc3ccc4oc5ccccc5c4c3)nc2)cn1 | 16% |
| c1ccc2c(-c3nc(CN4CCC5(CC4)OCCO5)co3)cccc2c1 | 1% |
| COc1ccc(Oc2ncccc2/C(=N/O)N2CCCCC2)cc1 | 7% |
| CCOC(=O)C1CCN(Cc2coc(-c3cccc(OC)c3)n2)CC1 | 37% |
| Oc1ccc(-c2nc(CN3CCN(Cc4ccccc4)CC3)co2)cc1 | 18% |
| CCOc1ccc(-c2nc(CNCc3ccccc3C(F)(F)F)co2)cc1 | 1% |
| NCCc1cn(Cc2coc(-c3cccc4ccccc34)n2)cn1 | 73% |
| O/N=C(\NCc1ccccc1)c1cccnc1Oc1c(F)c(F)cc(F)c1F | 10% |
| O/N=C(/c1cccnc1Oc1c(F)cccc1F)N1CCC2CCCCC2C1 (configuration not stated) | -13% |
| CC(C)COc1ncccc1/C(=N/O)NCc1ccco1 | 3% |
| Cc1cc(Oc2ncccc2/C(N)=N/O)cc(C(C)C)c1 | 20% |
| CCN(CC)c1cccc(Oc2ncccc2/C(=N/O)NC2CC(C)CC(C)(C)C2)c1 (configuration not stated) | -6% |
| CC(C)c1cccc(Oc2cc(/C(=N/O)N3Cc4ccccc4C3)ccn2)c1 | 67% |
| CCOC(=O)C1CCCCN1Cc1coc(-c2cccc(OCC)c2)n1 (configuration not stated) | 2% |

| SMILES | % inhibition |
| --- | --- |
| Cc1cc(Oc2ccc(/C(=N/O)NCc3cc(F)ccc3F)cn2)cc(C(C)C)c1 | -14% |
| CCOc1cccc(-c2nc(CNCCC3CCCN3C)co2)c1 (configuration not stated) | 99% |
| COc1ccc(NCc2coc(-c3ccc(OC)cc3)n2)cc1 | 9% |
| CC(C)c1cccc(Oc2cc(/C(=N/O)NC3CCc4ccccc43)ccn2)c1 (configuration not stated) | 4% |
| CCOc1ccccc1-c1nc(CNCc2cc(OC)c(OC)c(OC)c2)co1 | 8% |
| CC(C)c1ccc(COc2ncccc2/C(=N/O)NC2CCCC2)cc1 | 21% |
| O/N=C(\NCc1cccnc1)c1cccnc1Oc1ccc(Cl)cc1 | 4% |
| O/N=C(\NCC1CC1)c1cccnc1Oc1ccc2ccccc2c1 | 99% |
| O/N=C(/c1ccc(Oc2cc(Cl)ccc2Cl)nc1)N1CCC2CCCCC2C1 (configuration not stated) | -2% |
| Cc1ccc(Oc2nc(C)ccc2/C(=N/O)NC2CC2)cc1 | 30% |
| COCCN/C(=N\O)c1cccnc1Oc1cccc(C)c1C | 0% |
| CC1CC(N/C(=N\O)c2cccnc2Oc2c(F)cccc2F)CC(C)(C)C1 (configuration not stated) | 98% |
| Cc1cc(C)cc(Oc2ccc(/C(=N/O)NC3CC(C)CC(C)(C)C3)cn2)c1 (configuration not stated) | 14% |
| Cc1cccc(CNCc2coc(-c3cccc(C)c3)n2)c1 | -10% |
| CCOc1cccc(-c2nc(CN3CCN(c4ccccc4)CC3)co2)c1 | 17% |
| CC1CC(C)CN(/C(=N\O)c2ccnc(Oc3cccc(F)c3)c2)C1 (configuration not stated) | -1% |
| C[C@H]1C(NCc2coc(-c3ccc(O)cc3)n2)C[C@@H]2C[C@H]1C2(C)C (some centres not stated) | 101% |
| N/C(=N\O)c1cccnc1OCC1CCCCC1 | 13% |
| COc1ccc(-c2nc(CNCc3ccc(C(C)(C)C)cc3)co2)cc1 | 4% |
| Cc1cc(C)cc(Oc2ccc(/C(=N/O)NCC3CCCO3)cn2)c1 (configuration not stated) | -3% |
| O/N=C(\NCCN1CCCC1)c1cccnc1Oc1ccccc1F | 30% |
| CC(C)(C)COc1ncccc1/C(=N/O)NCc1ccccn1 | 12% |

| SMILES | % inhibition |
| --- | --- |
| CC(C)c1ccc(Oc2ncccc2/C(=N/O)NCc2ccncc2)cc1 | 1% |
| COCCN(CCOC)Cc1coc(-c2ccc(O)cc2)n1 | 38% |
| COc1ccc(-c2nc(CNCc3cccc(OC)c3)co2)cc1 | -15% |
| CCN(CCN(C)C)Cc1coc(-c2ccc(C(C)(C)C)cc2)n1 | 99% |
| CCOc1ccc(Oc2cc(/C(=N/O)Nc3ccccc3)ccn2)cc1 | 24% |
| COc1ccc(Oc2ncccc2/C(=N/O)NC2CCCC2)cc1 | 99% |
| C1=C(CCNCc2coc(-c3cccs3)n2)CCCC1 | -10% |
| CC(C)c1ccc(N/C(=N\O)c2cccnc2Oc2ccc(Cl)cc2)cc1 | 11% |
| Cc1ccc(-c2nc(CNC3CCCCCCC3)co2)cc1 | 71% |
| COc1ccc(CNCc2coc(-c3ccc(F)cc3)n2)cc1OC | -5% |
| Cc1cccc(Oc2nc(C)ccc2/C(=N/O)NCC(C)(C)C)c1 | 100% |
| CCN(CC)CCNCc1coc(-c2cccc(C)c2)n1 | 26% |
| Cc1ccc(Oc2nc(C)ccc2/C(=N/O)N2CCCCC2)c(C)c1 | 0% |
| CC(C)c1ccc(Oc2ncccc2/C(=N/O)NCc2cccs2)cc1 | 100% |
| Cc1ccc(Oc2nc(C)ccc2/C(=N/O)NC2CCCC2)cc1 | 97% |
| COc1cccc(Oc2ccc(/C(=N/O)NC3CCN(Cc4ccccc4)C3)cn2)c1 (configuration not stated) | -3% |
| Cc1ccc(Oc2nc(C)ccc2/C(=N/O)NC2CCCC2)c(C)c1 | 25% |
| C#CCN(C)Cc1coc(-c2ccc(Br)cc2)n1 | 4% |
| COc1ccc(CCN(C)Cc2coc(-c3ccc(C(F)(F)F)cc3)n2)cc1OC | 7% |
| Cc1cccc(N2CCN(Cc3coc(-c4ccccc4F)n3)CC2)c1C | -33% |
| CCOc1ccccc1-c1nc(CN(c2ccccc2)C2CCCCC2)co1 | -3% |
| Cc1ccccc1-c1nc(CN(Cc2ccccc2)C(C)C)co1 | 7% |

| SMILES | % inhibition |
| --- | --- |
| CC1(C)[C@H]2CC[C@@H](CNCc3coc(-c4ccc(F)cc4)n3)[C@@H]1C2 | 99% |
| Cc1ccc(/C(=N/O)NCCC2CCCN2C)c(OCc2ccccc2)n1 (configuration not stated) | 22% |
| COc1ccc(CN/C(=N\O)c2ccnc(Oc3ccc(C)c4c3CCC4)c2)cc1 | 21% |
| Clc1ccccc1-c1nc(CNC(Cc2ccccc2)c2ccccc2)co1 (configuration not stated) | -20% |
| Cc1cc(N)nn1Cc1coc(-c2ccc(OC(F)(F)F)cc2)n1 | 97% |
| N#CCCN(Cc1ccccc1)Cc1coc(-c2ccc(F)cc2)n1 | -7% |
| Brc1ccccc1-c1nc(CNCCN2CCOCC2)co1 | 9% |
| Cc1ccc(Oc2nc(C)ccc2/C(=N/O)N(C)C2CCCCC2)c(C)c1 | 18% |
| CC(C)CN(C)Cc1coc(-c2ccccc2Cl)n1 | 1% |
| CSc1ccc(Oc2nc(C)ccc2/C(=N/O)NCCN(C)C)cc1C | -3% |
| N/C(=N\O)c1cccnc1Oc1ccc(Cl)cc1 | 59% |
| COc1ccc(-c2nc(CNC34C[C@H]5C[C@@H](C3)C[C@@H](C4)C5)co2)cc1 | 3% |
| Cc1ccccc1CN/C(=N\O)c1cccnc1Oc1c(F)cccc1F | 95% |
| COc1cc(-c2nc(CN(C)CCc3ccccn3)co2)cc(OC)c1OC | -7% |
| C=CCc1ccc(Oc2nc(C)ccc2/C(=N/O)N2CCC(C(=O)OC)CC2)c(OC)c1 | 27% |
| O/N=C(\NCc1c(F)cccc1F)c1cccnc1Oc1c(F)cccc1F | 95% |
| COc1cccc(Oc2ccc(/C(=N/O)NC3CCC(C)CC3)cn2)c1 (configuration not stated) | 89% |
| Cc1ccc(/C(=N/O)NCc2cc(F)cc(F)c2)c(Oc2cccc(F)c2)n1 | 28% |
| Cc1ccc(Oc2ncccc2/C(N)=N/O)cc1 | 21% |
